A selection: hits, their analogues and other compounds. The true share with any hit is near 21%.
DT40 TDP1 CPT: qHTS for Inhibitors of human tyrosyl-DNA phosphodiesterase 1 (TDP1): qHTS in cells in presence of CPT. AID 686979, 2013. Potency, µM (titrated, usually from 46.2 µM), inactives show at the highest dose activity change, negative = growth inhibition, usual class: inhibitors. chicken DT40 Tdp1-/-;hTDP1 cells + 20 nM CPT, ATP luminescence, 48 h. 12% of 420,000 active; note: potency is the fitted concentration of half-maximal effect; % is set by controls: 0 for no effect and ±100 for the full control effect; nearly all actives have a fitted effect of over 55% in size
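Chicken DT40 Tdp1-/- cells stably complemented with human TDP1 were seeded at 400 cells/well in medium containing 20 nM camptothecin, exposed to pin-transferred compounds, and grown at 37 °C for at least 48 hr. Viability was read as ATP luminescence.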
D3 ag: qHTS of D3 Dopamine Receptor Agonist: qHTS; D3R DiscoveRx beta-arrestin cells, luminescence, 90 min; max activation, %; 0.58% of 410,000 active; AID 652048, 2013; in the data active = max activation above about 30%; note: 0% is about no effect
Target sequence (P35462 whole entry, looked up): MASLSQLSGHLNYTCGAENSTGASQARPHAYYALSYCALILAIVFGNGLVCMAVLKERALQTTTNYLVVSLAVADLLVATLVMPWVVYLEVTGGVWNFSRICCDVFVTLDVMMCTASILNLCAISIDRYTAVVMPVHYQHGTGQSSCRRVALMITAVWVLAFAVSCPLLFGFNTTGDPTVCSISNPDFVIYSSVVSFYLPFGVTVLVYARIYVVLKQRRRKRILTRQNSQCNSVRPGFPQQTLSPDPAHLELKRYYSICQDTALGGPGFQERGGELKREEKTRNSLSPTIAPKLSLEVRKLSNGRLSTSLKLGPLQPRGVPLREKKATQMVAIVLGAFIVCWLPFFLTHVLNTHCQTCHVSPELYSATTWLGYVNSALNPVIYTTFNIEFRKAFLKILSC
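Agonist-mode cell screen: cells plated at 1500/well and incubated overnight at 37 °C, then exposed to library compounds for 90 min at 37 °C. Detection reagent was added for 30–60 min at room temperature, and luminescence was read.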
ClpP mod: qHTS Assay for Activators of ClpP; ATP-dependent Clp protease proteolytic subunit (Bacillus subtilis (strain 168)), P80244; 1.9% of 340,000 active; Potency, µM (top dose mostly 57.5 µM), inactives show at the highest dose activity change, negative = active; purified B. subtilis ClpP, FRET peptide cleavage, 20 min; AID 651965, 2013; active = well fitted falling curve with a large enough effect; inconclusive = small, poorly fitted or top-dose-only effect; inactive = no such curve, though single readings can be large or run the other way; note: potency is the fitted concentration of half-maximal effect; the source files actives as falling curves though it sought activators and does not explain the sign; nearly all actives have a fitted effect of over 65% in size
Target sequence (P80244 whole entry, looked up): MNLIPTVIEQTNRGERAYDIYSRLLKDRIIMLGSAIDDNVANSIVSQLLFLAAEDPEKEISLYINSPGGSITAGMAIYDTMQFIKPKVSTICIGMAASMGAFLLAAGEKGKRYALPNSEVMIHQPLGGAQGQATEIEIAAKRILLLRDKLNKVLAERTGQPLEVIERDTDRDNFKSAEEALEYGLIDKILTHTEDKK
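Buffer: 100 mM Tris/HCl pH8, 100 mM KCl, 0.05% low protease BSA, 2.5% glycerol, 0.01% Tween-20. ClpP 10 microg/mL final; 20 min RT; delta FRET normalized to ADEP and DMSO controls.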
IL-1B inflam inh: qHTS for Inhibitors of Inflammasome Signaling: IL-1-beta AlphaLISA Primary Screen; THP-1 LPS/ATP IL-1B secretion, AlphaLISA, 16 h; hits give low values; activity change, % at 57.5 µM; 4.7% of 360,000 active; AID 743279, 2014; in the data active = activity change below about -50%; inconclusive = mostly about -30% to -49%; note: % is set by controls: 0 for no effect and ±100 for the full control effect
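THP-1 cells pretreated 1 hr with compounds (up to 57.5 uM final), then stimulated with LPS (250 ng/mL final) plus ATP (1.25 mM final); secreted IL-1B measured by AlphaLISA after 16 hr, decreased signal indicating inhibition.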
TDP1 cell noCPT: qHTS for Inhibitors of human tyrosyl-DNA phosphodiesterase 1 (TDP1): qHTS in cells in absence of CPT; DT40 Tdp1-/- hTDP1 cells, no CPT, ATP luminescence, 48 h; Potency, µM (titrated, usually from 46.2 µM), for inactives: top-dose activity change, negative = growth inhibition, usual class: inhibitors; 15% of 420,000 active; note: potency is the fitted concentration of half-maximal effect; % is set by controls: 0 for no effect and ±100 for the full control effect; nearly all actives have a fitted effect of over 55% in size
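Growth of hTDP1-complemented DT40 Tdp1-knockout cells is measured by ATP luminescence after at least 48 hr compound exposure at 37 °C, with DMSO substituting for the 20 nM CPT used in the parallel screen.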
D3 antag: qHTS of D3 Dopamine Receptor Antagonist: qHTS | max response, negative = inhibition, % | AID 652054, 2013 | 2.5% of 360,000 active | D3R cells, DiscoveRx beta-arrestin luminescence, antagonist mode; hits give low values; in the data active = max response below about -50%; inconclusive = no clear call, values can overlap the other calls; note: % is set by controls: 0 for no effect and ±100 for the full control effect
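Cells expressing the human receptor were seeded at 1500 cells/well, incubated overnight at 37 degrees C in 5% CO2, then exposed to library compounds with dopamine controls for 90 minutes at 37 degrees C before luminescent detection.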
* marks the source's active call; other numbers are inactive results; ? = inconclusive; nt = no result shown; [ ] = dose if it differs, or a comment. Unless noted, calls come from the whole dose curve; as a rule, active = well fitted inhibition curve with a large enough effect; inconclusive = small, poorly fitted or top-dose-only effect; inactive = flat fitted curve, though single readings scatter.

SMILES	DT40 TDP1 CPT	D3 ag	ClpP mod	IL-1B inflam inh	TDP1 cell noCPT	D3 antag
CCc1ccc(CN2CCc3nc(N4CCN(c5ccccc5F)CC4)ncc3C2)cc1	?	-9	1%	nt	18µM*	nt
COc1ccc(-c2cc(C(=O)N3CCN(c4ccccc4)CC3)c3ccccc3n2)cc1	3.3µM*	15	nt	97	4.6µM*	35
Cn1c(N/N=C/c2c[nH]c3ccccc23)nc2ccccc21	?	-3	-9%	-98*	?	12
Cc1ccccc1CCN(C(=O)Cn1nnc2ccccc21)C(C(=O)NC(C)(C)C)c1ccsc1 (centres undefined)	18µM*	-7	-2%	3	26µM*	-5
CN(C)c1ccnc(Oc2ccc(Cl)cc2)c1C#N	-17%	2	-3%	1	?	21
COc1ccc(CCNc2ccc(S(N)(=O)=O)cn2)cc1	4%	-4	nt	-1	-18%	11
COc1ccc(N2CCN(c3oc(-c4ccc(COc5cccc(C)c5)o4)nc3C#N)CC2)cc1	?	-11	-12%	nt	?	nt
CCOc1ccc(-c2nnc(-c3cccs3)o2)cc1	-16%	-9	1%	?	-19%	?
O=C(Cc1ccc(Cl)cc1)N1CCC2(CC1)NCCc1[nH]cnc12	-2%	-1	0%	-12	-2%	-19
CCn1c(C)nc2cc(C(=O)NNC(=S)NC(=O)c3ccccc3)ccc21	?	1	-3%	14	23µM*	0
N#Cc1cccc(NC(=O)N2CC3(CCN(C(=O)c4cnccn4)CC3)C2)c1	9%	nt	nt	nt	-2%	nt
Cc1c([N+](=O)[O-])c([N+](=O)[O-])nn1CC(=O)NCCc1ccccc1	-3%	1	-2%	-90*	7%	1
O=C(Nc1ccc2c(c1)OCO2)N1CCN(c2ncc(C(F)(F)F)cc2Cl)CC1	21µM*	4	0%	-61*	12µM*	50
CCN(CC)S(=O)(=O)c1cccc(NC(=O)CNc2cccc(S(=O)(=O)N3CCCC3)c2)c1	1µM*	24	-7%	-9	1.2µM*	4
Oc1ccc(/C=N/N=C/c2ccc(O)c(O)c2)cc1O	?	24	nt	51	18µM*	8
Cc1nn(-c2ccccc2)c(C)c1NC(=O)COc1ccc(F)cc1Cl	23µM*	2	0%	-4	21µM*	-3
COc1cccc(NC(=O)CN(C)C(=O)C2=COCCO2)c1	3%	5	-11%	0	8%	2
CCOC(=O)C1=C(C)N[C@@]2(O)c3ccccc3C(=O)[C@@]12O	-7%	0	0%	-11	-1%	5
CCCCn1nnnc1C(c1ccccc1)N1CCN(CC)CC1 (centres undefined)	-22%	-7	1%	34	-11%	-4
O=C(CN1CCN(C(=O)CCC(=O)N2CCC(c3ccccc3)=N2)CC1)Nc1ccc(F)cc1	?	-12	nt	-9	23µM*	-16
Cc1ccc2nc(C(F)(F)F)c(C#N)c(N)c2c1	21µM*	2	-19%	-101*	16µM*	21
Cc1cc2oc(C(=O)N(Cc3ccccc3F)C3CCS(=O)(=O)C3)c(C)c2cc1Cl (centres undefined)	?	0	-1%	nt	16µM*	nt
O=C1CC(N2CCC(O)(c3ccc(Br)cc3)CC2)C(=O)N1c1ccc(Cl)cc1 (centres undefined)	?	-7	-3%	0	26µM*	?
COC(=O)C(NS(=O)(=O)c1ccc(N2CCCC2=O)cc1)c1ccccc1 (centres undefined)	-1%	2	-1%	0	6%	1
Cc1c(C(=O)NCC2COc3ccccc3O2)oc2ccc(S(=O)(=O)N3CCOCC3)cc12 (centres undefined)	?	6	-1%	-8	?	-23
SMILES	DT40 TDP1 CPT	D3 ag	ClpP mod	IL-1B inflam inh	TDP1 cell noCPT	D3 antag
COc1ccc(C)cc1N1C(=N)/C(=C2/Nc3ccccc3S2)C(c2ccccc2)C1=O (centres undefined)	6.5µM*	-6	-5%	-11	3.7µM*	-4
COc1cccc(NC(=O)Cc2c(O)c3ccccc3[nH]c2=O)c1	4%	-4	?	22	-22%	-11
CCCCn1cc(S(=O)(=O)c2ccc(OC)cc2)c(=O)c2cc(F)c(F)cc21	18µM*	-1	-2%	nt	?	nt
C=CCn1c(SCC(=O)c2ccc(O)c(O)c2)nnc1-c1cccnc1	-16%	-2	-1%	28	7%	10
CCOc1c(C)cnc2c1c(=O)n(CC(=O)NCC1CCCO1)c(=O)n2C (centres undefined)	-6%	3	?	17	-4%	9
O=C(Nc1ccccc1C(F)(F)F)NC1(C(=O)N2CCOCC2)CCCCC1	?	27	nt	49	?	19
COCC(=O)Nc1cc(C(=O)NC2Cc3ccccc3C2)cc2nc(-c3cccnc3)n(C)c12	-10%[9.04 µM]	nt	nt	nt	-13%	nt
O=[N+]([O-])c1ccccc1Nc1nc(-c2cccnc2)cs1	?	0	0%	-8	?	-6
COc1ccc(CNC(=O)C2CCN(C(=O)[C@@H]3Cc4ccccc4CN3)CC2)cc1	16µM*	3	-4%	-15	?	-11
Cc1cc2ccccc2c(=O)n1CC(=O)NCC1COc2ccccc2O1 (centres undefined)	-10%	2	25µM*	12	-2%	10
Cc1ccc(C)c(NC(=O)/C(C#N)=C/c2cn(CC(=O)NCc3ccco3)c3ccccc23)c1	16µM*	6	-1%	16	?	3
COc1cccc(-c2nc(CS(=O)(=O)CC(=O)Nc3cc(OC)ccc3OC)c(C)o2)c1	?	0	-2%	-5	5.8µM*	5
CCCCCCCCCCCCCCCC(=O)OCC1OC(n2ccc(N)nc2=O)C(O)C1O (centres undefined)	0.52µM*	-1	1%	0	0.65µM*	44
CN(C)c1ncc2nc(-c3cccs3)c(=O)n(-c3ccccc3)c2n1	0%	nt	nt	nt	24%	nt
COC1OC(c2ccccc2)=C(c2cnc(N)nc2)c2ccc(F)cc21 (centres undefined)	-10%	5	0%	-7	-7%	38
COc1ccc(C(CC(=O)N2CCOCC2)c2c(OC)cc(OC)c3c(-c4ccccc4)cc(=O)oc23)cc1 (centres undefined)	?	-17	-2%	-22	?	-15
CCc1ccc(NC(=O)CSc2nc3ccccc3nc2N2CCCCC2)cc1	?	12	-20%	32	10µM*	25

High-throughput results from PubChem.
